# Data as given in article PMC7862700, “An all-to-all approach to the identification of sequence-specific readers for epigenetic DNA modifications on cytosine”.
# Experiments:
# Experiment in all cases: DAPPL (digital affinity profiling via proximity ligation, sequencing); 10 mM Tris-HCl pH 7.5, 50 mM NaCl, 1 mM DTT, 4% glycerol, room temperature, 30 min; GST-TFs on glutathione beads, 16-mer random dsDNA library, 0.1% formaldehyde crosslink after washing; high values mean tight binding
# FLI1 = target: T1, FLI1 (Homo sapiens, UniProt Q01543 1-452); settings: protein: recombinant; tags: N-terminal GST; dsDNA, one strand shown
# T1 sequence: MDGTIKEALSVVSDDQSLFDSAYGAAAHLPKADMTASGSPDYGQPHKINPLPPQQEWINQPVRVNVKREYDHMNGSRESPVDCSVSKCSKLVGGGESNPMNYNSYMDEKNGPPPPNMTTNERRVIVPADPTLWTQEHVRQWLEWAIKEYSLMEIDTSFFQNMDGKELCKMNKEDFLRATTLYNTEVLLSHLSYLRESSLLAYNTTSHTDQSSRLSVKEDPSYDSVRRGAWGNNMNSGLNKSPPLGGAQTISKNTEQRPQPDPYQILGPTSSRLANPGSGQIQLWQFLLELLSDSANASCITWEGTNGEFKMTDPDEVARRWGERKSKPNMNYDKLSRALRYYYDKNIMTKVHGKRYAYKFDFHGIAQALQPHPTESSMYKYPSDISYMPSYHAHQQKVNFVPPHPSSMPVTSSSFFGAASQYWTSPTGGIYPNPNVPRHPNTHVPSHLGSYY
# Method in brief: (§1)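 The binding signal reported is, for every hexamer, its read frequency for a factor over its read frequency for the tag-only sample. Reads came from pools of yeast-expressed, GST-fused human transcription factors on glutathione beads, barcoded with DNA and mixed with that sample, which were incubated with 200 nmole of a random double-stranded 16-mer DNA library in Tris/NaCl/DTT/glycerol buffer at room temperature for 30 min. After washing, the pools were crosslinked with 0.1% formaldehyde, proximity-ligated with BsaI/T4 ligase for 1 h at 37 °C, PCR-amplified and sequenced on an Illumina NextSeq500.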
# ELK1 = target: T2, ELK1 (Homo sapiens, UniProt P19419 1-428); settings: protein: recombinant; tags: N-terminal GST; dsDNA, one strand shown
# T2 sequence: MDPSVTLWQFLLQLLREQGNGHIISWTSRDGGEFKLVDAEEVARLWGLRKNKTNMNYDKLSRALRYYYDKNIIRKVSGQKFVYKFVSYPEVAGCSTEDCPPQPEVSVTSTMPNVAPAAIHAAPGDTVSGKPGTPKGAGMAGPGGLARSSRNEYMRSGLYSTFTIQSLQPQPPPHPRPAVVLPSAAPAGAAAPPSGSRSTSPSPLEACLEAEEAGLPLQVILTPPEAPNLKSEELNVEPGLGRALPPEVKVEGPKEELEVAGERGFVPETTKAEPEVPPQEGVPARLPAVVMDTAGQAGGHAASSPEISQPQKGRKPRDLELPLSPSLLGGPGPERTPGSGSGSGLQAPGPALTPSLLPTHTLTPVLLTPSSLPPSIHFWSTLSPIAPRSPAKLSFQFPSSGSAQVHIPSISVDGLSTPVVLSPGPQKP
# Method in brief: as §1
# GABPA = target: T3, GABPA (Homo sapiens, UniProt Q06546 1-454); settings: protein: recombinant; tags: N-terminal GST; dsDNA, one strand shown
# T3 sequence: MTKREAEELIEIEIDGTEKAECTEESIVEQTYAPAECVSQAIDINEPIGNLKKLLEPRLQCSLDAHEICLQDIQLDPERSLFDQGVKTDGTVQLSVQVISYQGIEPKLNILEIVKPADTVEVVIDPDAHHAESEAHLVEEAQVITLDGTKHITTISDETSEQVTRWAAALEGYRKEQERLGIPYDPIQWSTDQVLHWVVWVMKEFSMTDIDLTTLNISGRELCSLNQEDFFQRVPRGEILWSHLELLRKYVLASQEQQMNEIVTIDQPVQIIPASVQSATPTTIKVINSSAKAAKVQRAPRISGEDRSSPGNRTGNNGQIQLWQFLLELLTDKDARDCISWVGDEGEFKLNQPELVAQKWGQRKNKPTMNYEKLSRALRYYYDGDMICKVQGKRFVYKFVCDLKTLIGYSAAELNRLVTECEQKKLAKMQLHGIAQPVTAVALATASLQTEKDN
# Method in brief: as §1
# ERG = target: T4, ERG (Homo sapiens, UniProt P11308 1-479); settings: protein: recombinant; tags: N-terminal GST; dsDNA, one strand shown
# T4 sequence: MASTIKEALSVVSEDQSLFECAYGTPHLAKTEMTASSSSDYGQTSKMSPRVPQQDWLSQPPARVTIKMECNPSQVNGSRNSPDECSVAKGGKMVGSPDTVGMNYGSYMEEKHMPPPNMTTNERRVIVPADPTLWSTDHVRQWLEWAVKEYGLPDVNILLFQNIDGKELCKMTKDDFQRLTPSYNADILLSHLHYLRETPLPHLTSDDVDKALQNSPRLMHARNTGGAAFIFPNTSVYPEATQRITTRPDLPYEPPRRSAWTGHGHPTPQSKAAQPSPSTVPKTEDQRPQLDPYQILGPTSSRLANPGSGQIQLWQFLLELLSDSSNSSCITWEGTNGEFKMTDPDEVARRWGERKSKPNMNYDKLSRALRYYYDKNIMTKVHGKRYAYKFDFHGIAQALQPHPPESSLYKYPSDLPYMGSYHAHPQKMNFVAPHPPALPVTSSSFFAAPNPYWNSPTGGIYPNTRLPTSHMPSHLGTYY
# Method in brief: as §1
# ELF1 = ELF1 (Homo sapiens, UniProt P32519 1-619); settings: protein: recombinant; tags: N-terminal GST; dsDNA, one strand shown
# Method in brief: as §1
# EHF = target: T5, EHF (Homo sapiens, UniProt Q9NZC4 1-300); settings: protein: recombinant; tags: N-terminal GST; dsDNA, one strand shown
# T5 sequence: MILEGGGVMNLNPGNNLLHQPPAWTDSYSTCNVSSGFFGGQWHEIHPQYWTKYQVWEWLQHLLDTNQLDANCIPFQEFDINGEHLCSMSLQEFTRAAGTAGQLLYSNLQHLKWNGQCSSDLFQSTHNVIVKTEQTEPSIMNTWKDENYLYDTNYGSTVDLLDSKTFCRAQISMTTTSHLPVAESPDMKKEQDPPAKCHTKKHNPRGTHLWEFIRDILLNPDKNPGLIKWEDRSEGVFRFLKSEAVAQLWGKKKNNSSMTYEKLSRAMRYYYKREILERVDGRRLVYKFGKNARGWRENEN
# Method in brief: as §1
# SPI1 = SPI1 (Homo sapiens, UniProt P17947 1-270); settings: protein: recombinant; tags: N-terminal GST; dsDNA, one strand shown
# Method in brief: as §1
# SPIB = SPIB (Homo sapiens, UniProt Q01892 1-262); settings: protein: recombinant; tags: N-terminal GST; dsDNA, one strand shown
# Method in brief: as §1
# ELK3 = target: T6, ELK3 (Homo sapiens, UniProt P41970 1-407); settings: protein: recombinant; tags: N-terminal GST; dsDNA, one strand shown
# T6 sequence: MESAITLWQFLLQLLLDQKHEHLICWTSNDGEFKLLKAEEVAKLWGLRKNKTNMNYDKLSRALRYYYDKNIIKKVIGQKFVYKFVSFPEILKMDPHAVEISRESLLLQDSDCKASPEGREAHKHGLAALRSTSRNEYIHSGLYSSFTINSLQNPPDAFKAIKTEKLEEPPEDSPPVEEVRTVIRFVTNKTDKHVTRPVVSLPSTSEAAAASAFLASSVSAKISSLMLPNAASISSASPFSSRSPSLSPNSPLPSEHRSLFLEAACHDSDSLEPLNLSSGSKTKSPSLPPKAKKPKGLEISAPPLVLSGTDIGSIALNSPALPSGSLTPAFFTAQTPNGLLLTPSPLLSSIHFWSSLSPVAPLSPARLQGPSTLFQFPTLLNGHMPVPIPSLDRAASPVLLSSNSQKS
# Method in brief: as §1
# FEV = target: T7, FEV (Homo sapiens, UniProt Q99581 1-238); settings: protein: recombinant; tags: N-terminal GST; dsDNA, one strand shown
# T7 sequence: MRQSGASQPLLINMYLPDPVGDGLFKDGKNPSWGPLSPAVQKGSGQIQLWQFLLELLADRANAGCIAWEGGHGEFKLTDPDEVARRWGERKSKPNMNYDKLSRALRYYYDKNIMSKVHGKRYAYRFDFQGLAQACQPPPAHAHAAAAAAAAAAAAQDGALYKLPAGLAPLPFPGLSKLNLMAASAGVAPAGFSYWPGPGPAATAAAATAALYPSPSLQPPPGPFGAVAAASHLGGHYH
# Method in brief: as §1
# ETV5 = ETV5 (Homo sapiens, UniProt P41161 1-510); settings: protein: recombinant; tags: N-terminal GST; dsDNA, one strand shown
# Method in brief: as §1
# HSF1 = HSF1 (Homo sapiens, UniProt Q00613 1-529); settings: protein: recombinant; tags: N-terminal GST; chain copies: 3; dsDNA, one strand shown
# Method in brief: as §1
# SPIC = target: T8, SPIC (Homo sapiens, UniProt Q8N5J4 1-248); settings: protein: recombinant; tags: N-terminal GST; dsDNA, one strand shown
# T8 sequence: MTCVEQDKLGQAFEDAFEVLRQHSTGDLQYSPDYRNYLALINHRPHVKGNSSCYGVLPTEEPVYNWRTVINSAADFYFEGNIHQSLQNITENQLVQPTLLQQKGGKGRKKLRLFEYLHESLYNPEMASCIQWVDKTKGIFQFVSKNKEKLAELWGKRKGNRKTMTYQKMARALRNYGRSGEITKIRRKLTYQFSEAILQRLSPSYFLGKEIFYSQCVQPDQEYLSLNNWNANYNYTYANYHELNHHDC
# Method in brief: as §1
# ELF4 = ELF4 (Homo sapiens, UniProt Q99607 1-663); settings: protein: recombinant; tags: N-terminal GST; dsDNA, one strand shown
# Method in brief: as §1
# ELK4 = target: T9, ELK4 (Homo sapiens, UniProt P28324-2 1-405); settings: protein: recombinant; tags: N-terminal GST; dsDNA, one strand shown
# T9 sequence: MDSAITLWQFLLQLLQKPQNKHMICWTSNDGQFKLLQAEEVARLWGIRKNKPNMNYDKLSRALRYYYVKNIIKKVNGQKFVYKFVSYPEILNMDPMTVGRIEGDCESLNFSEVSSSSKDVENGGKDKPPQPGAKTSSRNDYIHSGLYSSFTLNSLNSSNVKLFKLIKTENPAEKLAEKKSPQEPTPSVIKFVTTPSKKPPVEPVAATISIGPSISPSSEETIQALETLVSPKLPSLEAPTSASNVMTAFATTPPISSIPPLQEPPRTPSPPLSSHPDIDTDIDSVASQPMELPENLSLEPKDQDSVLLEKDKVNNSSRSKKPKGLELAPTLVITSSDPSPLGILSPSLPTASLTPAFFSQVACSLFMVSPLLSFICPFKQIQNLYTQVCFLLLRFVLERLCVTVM
# Method in brief: as §1
# ETV2 = target: T10, ETV2 (Homo sapiens, UniProt O00321 1-342); settings: protein: recombinant; tags: N-terminal GST; dsDNA, one strand shown
# T10 sequence: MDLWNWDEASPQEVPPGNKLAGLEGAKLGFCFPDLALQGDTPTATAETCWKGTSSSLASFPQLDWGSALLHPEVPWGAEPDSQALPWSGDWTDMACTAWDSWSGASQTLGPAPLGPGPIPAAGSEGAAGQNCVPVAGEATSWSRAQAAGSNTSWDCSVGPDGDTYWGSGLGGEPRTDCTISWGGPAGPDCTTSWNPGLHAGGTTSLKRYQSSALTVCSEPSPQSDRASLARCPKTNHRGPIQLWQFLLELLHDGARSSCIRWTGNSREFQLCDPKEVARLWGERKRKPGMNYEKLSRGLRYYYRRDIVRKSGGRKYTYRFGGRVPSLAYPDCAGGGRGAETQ
# Method in brief: as §1
# ELF3 = target: T11, ELF3 (Homo sapiens, UniProt P78545 1-371); settings: protein: recombinant; tags: N-terminal GST; dsDNA, one strand shown
# T11 sequence: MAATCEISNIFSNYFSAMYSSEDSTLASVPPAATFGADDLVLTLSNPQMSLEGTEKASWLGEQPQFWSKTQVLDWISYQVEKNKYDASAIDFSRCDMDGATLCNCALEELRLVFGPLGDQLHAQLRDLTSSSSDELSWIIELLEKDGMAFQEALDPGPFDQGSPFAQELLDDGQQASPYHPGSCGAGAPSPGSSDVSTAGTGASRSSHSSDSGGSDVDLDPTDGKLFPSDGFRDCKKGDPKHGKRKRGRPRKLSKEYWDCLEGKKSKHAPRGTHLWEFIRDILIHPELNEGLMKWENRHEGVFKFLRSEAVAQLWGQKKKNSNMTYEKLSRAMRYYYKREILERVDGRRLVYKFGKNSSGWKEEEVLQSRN
# Method in brief: as §1
# CRX = CRX (Homo sapiens, UniProt O43186 1-299); settings: protein: recombinant; tags: N-terminal GST; dsDNA, one strand shown
# Method in brief: as §1
# ETV1 = ETV1 (Homo sapiens, UniProt P50549 1-477); settings: protein: recombinant; tags: N-terminal GST; dsDNA, one strand shown
# Method in brief: as §1
# ELF4, sequence (Q99607 whole entry): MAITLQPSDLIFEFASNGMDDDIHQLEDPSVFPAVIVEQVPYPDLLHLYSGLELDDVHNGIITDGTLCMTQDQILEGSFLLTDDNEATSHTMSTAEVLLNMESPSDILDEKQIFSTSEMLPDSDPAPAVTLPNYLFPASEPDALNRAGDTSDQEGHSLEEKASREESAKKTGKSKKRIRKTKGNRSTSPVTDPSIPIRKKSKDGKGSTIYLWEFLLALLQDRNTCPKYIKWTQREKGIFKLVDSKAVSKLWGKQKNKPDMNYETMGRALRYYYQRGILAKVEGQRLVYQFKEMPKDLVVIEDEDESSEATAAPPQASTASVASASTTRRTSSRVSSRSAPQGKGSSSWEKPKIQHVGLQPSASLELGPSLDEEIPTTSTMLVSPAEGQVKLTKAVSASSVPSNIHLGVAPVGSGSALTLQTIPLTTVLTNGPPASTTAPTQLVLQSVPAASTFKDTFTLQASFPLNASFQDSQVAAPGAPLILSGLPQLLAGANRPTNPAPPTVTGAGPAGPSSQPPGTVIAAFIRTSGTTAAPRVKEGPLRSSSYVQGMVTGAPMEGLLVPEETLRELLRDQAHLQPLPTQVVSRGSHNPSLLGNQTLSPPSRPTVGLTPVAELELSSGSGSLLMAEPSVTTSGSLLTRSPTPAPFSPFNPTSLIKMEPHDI
# SPIB, sequence (Q01892 whole entry): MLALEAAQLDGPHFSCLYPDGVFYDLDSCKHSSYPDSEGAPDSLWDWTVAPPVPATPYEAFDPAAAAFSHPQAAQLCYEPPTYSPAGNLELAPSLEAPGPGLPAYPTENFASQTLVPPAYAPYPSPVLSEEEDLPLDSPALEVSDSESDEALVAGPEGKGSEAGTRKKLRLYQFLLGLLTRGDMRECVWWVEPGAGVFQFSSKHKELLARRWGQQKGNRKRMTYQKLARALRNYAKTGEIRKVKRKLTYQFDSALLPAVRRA
# HSF1, sequence (Q00613 whole entry): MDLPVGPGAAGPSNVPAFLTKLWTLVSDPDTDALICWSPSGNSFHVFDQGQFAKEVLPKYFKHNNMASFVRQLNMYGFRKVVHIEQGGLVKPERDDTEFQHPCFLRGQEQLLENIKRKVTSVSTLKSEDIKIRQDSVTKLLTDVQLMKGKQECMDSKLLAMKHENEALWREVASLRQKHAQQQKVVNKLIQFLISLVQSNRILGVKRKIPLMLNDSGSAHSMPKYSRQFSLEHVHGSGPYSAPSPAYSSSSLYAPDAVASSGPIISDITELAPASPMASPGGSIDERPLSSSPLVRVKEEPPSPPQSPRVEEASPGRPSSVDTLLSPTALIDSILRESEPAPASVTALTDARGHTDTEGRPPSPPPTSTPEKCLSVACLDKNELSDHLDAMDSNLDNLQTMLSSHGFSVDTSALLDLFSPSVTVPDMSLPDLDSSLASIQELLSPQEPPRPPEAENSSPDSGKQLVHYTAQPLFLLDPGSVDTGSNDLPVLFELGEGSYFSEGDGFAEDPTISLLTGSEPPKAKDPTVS
# ETV5, sequence (P41161 whole entry): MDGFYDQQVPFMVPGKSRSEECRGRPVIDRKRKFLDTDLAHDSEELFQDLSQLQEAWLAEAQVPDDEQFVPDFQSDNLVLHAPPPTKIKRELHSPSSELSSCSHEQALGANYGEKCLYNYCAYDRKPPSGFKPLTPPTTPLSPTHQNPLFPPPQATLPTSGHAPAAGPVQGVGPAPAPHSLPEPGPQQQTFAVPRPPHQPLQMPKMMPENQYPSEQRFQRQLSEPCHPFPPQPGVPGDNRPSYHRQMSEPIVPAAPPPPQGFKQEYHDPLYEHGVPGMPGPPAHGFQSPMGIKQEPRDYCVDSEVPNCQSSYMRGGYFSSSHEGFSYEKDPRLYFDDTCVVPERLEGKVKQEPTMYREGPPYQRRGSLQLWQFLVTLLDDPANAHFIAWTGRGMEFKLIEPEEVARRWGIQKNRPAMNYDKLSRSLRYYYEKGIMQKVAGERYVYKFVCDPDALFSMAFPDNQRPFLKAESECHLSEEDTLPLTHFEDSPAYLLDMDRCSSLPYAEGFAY
# ELF1, sequence (P32519 whole entry): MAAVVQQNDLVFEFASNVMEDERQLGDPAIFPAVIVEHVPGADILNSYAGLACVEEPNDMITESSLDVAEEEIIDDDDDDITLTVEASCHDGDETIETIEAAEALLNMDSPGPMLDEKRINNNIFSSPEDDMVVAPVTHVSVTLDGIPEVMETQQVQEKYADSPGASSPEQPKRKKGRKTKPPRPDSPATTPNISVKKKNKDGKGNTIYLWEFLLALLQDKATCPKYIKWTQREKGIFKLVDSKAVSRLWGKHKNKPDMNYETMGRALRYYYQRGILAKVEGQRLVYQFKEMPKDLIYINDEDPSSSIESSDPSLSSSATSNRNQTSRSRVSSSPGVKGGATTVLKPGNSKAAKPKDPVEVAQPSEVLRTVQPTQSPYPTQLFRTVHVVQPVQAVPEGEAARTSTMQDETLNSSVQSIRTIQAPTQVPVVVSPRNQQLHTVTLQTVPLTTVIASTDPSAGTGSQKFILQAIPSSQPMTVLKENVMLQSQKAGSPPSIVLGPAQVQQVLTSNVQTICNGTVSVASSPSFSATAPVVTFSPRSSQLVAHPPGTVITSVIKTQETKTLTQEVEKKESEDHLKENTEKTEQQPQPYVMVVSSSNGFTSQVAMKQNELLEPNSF
# ETV1, sequence (P50549 whole entry): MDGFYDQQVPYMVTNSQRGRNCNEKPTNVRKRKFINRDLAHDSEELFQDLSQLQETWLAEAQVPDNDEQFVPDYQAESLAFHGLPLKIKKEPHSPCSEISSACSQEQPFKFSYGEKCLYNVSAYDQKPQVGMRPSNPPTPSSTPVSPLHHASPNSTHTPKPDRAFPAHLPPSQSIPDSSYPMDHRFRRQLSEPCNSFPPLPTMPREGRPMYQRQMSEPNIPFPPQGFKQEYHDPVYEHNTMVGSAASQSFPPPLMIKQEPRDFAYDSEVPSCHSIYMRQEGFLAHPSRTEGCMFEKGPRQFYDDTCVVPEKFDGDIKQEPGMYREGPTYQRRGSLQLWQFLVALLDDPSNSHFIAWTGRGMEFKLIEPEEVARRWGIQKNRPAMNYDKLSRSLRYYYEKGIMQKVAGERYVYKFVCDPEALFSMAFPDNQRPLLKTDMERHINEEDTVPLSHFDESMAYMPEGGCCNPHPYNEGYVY
# CRX, sequence (O43186 whole entry): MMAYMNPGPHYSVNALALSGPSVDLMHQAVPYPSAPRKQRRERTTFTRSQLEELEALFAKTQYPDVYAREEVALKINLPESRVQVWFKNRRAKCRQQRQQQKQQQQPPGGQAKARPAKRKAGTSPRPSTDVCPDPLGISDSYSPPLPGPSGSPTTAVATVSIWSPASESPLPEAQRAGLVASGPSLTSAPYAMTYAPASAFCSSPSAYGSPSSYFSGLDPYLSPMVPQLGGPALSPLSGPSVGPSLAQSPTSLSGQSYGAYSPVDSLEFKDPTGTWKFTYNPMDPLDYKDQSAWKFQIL
sequence,measurement,setting,value
TCTCAA,binding signal,FLI1,"1.38 fold enrichment (6-mer frequency, TF over GST control)"
same,binding signal,ELK1,"1.27 fold enrichment (6-mer frequency, TF over GST control)"
same,binding signal,GABPA,"1.27 fold enrichment (6-mer frequency, TF over GST control)"
same,binding signal,ERG,"1.28 fold enrichment (6-mer frequency, TF over GST control)"
same,binding signal,ELF1,"1.26 fold enrichment (6-mer frequency, TF over GST control)"
same,binding signal,EHF,"1.19 fold enrichment (6-mer frequency, TF over GST control)"
same,binding signal,SPI1,"1.22 fold enrichment (6-mer frequency, TF over GST control)"
same,binding signal,SPIB,"1.33 fold enrichment (6-mer frequency, TF over GST control)"
same,binding signal,ELK3,"1.43 fold enrichment (6-mer frequency, TF over GST control)"
same,binding signal,FEV,"1.25 fold enrichment (6-mer frequency, TF over GST control)"
same,binding signal,ETV5,"1.3 fold enrichment (6-mer frequency, TF over GST control)"
same,binding signal,HSF1,"1.33 fold enrichment (6-mer frequency, TF over GST control)"
same,binding signal,SPIC,"1.24 fold enrichment (6-mer frequency, TF over GST control)"
same,binding signal,ELF4,"1.35 fold enrichment (6-mer frequency, TF over GST control)"
same,binding signal,ELK4,"1.25 fold enrichment (6-mer frequency, TF over GST control)"
same,binding signal,ETV2,"1.34 fold enrichment (6-mer frequency, TF over GST control)"
same,binding signal,ELF3,"1.45 fold enrichment (6-mer frequency, TF over GST control)"
same,binding signal,CRX,"1.39 fold enrichment (6-mer frequency, TF over GST control)"
same,binding signal,ETV1,"1.3 fold enrichment (6-mer frequency, TF over GST control)"
